Growth inhibition data for 21 molecules are collected here from PubChem BioAssay (NCI).

A short description of test [1]: NCI Yeast Anticancer Drug Screen. Data for the rad50 strain (AID 155).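 Further: 0% = growth of vehicle-only cultures of the same strain.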 Conditions: S. cerevisiae rad50 strain growth inhibition; at 50.0 µM; stronger effect = higher value. The procedure, abridged:
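Growth of the mutant yeast was measured after compound exposure and referenced to vehicle-treated cultures.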

Test [2] in a line: NCI Yeast Anticancer Drug Screen. Data for the mec2-1 strain (AID 157). As to conditions: S. cerevisiae mec2-1 strain, at 50.0 µM, stronger effect = higher value. In outline:
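Yeast mec2-1 mutant treated with compound. Readout: growth inhibition vs vehicle controls.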

Test [3] in a line: NCI Yeast Anticancer Drug Screen. Data for the sgs1 mgt1 strain (AID 161).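 Further: 0% = growth of cultures given vehicle only.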 As to conditions: S. cerevisiae sgs1 mgt1 strain, at 50.0 µM, stronger effect = higher value. In outline: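 Test agents were incubated with a DNA-repair-mutant yeast strain. Growth was then read and compared against vehicle-treated controls.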
Test [4] in a line: NCI Yeast Anticancer Drug Screen. Data for the cln2 rad14 strain (AID 165).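 Further: 0% = growth equal to vehicle treated cultures.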 As to conditions: S. cerevisiae cln2 rad14 strain, at 50.0 µM, stronger effect = higher value. In outline: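 cln2 rad14 yeast strain; compound exposure; growth inhibition read vs vehicle controls.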
Test [5] in a line: NCI Yeast Anticancer Drug Screen. Data for the bub3 strain (AID 167). Conditions: S. cerevisiae bub3 mutant strain, at 50.0 µM, stronger effect = higher value. The procedure, abridged:
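Whole-cell yeast assay. The mutant strain was incubated with compounds, and growth inhibition was determined by comparison with vehicle-treated cells.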

A short description of test [6]: NCI Yeast Anticancer Drug Screen. Data for the mlh1 rad18 strain (AID 175). As to conditions: S. cerevisiae mlh1 rad18 strain growth inhibition; at 50.0 µM; stronger effect = higher value. In outline:
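Yeast w/ defined DNA-repair lesions; compound exposure; growth vs vehicle controls → % inhibition.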

SMILES strings stand for the structures. Compounds without any hit were thinned out: in the full panel of roughly 79,000, 15% have a hit. A number with no mark means an inactive call. Calls of active or inactive are those of the source. No stated cut-off is given here; in the data, active means growth inhibition above about 70%; inactive means the rest.

As to `Nc1nc(N)c2[nH]c(N)nc2n1`, the growth inhibition in test [1] is -9.65%; in test [2], -12.2%; in test [3] it was -8.9%; in test [4], -14.4%; in test [5], 3.45%; in test [6], -55.3%.

For the molecule `O=P1(c2ccccc2)CCCCN1` (stereo unspecified), the growth inhibition is 12.2% in test [1]; -16.1% in test [2]; -5.1% in test [3]; -20.9% in test [4]; 3.55% in test [5]; 1.8% in test [6].

Turning to `CCN(CC)c1cccc(OC(=O)NC)c1`, the growth inhibition in test [1] is 0.55%; in test [2], -0.25%; in test [3], -4.6%; in test [4], -15.8%; in test [5], 3.5%; in test [6], -10%.

With `O=C(O)C(O)c1ccc(Cl)cc1` (stereo unspecified), the growth inhibition in test [1] is 17.7%; in test [2], -0.65%; in test [3], -14.8%; in test [4], -15.1%; in test [5], 16.1%; in test [6], 11.2%.

Consider `C/C(CCl)=N\NC1=NC2(CCCCC2)P(=O)(NNc2ncccn2)S1` (stereo unspecified), for which the growth inhibition is 3.7% in test [1]; 12% in test [2]; 19.9% in test [3]; -0.5% in test [4]; 6.3% in test [5]; 15.2% in test [6].

On to `N#CC(C#N)=Cc1ccc(F)cc1`, for which the growth inhibition in test [1] was -6.85%; in test [2], 5%; in test [3] it was -18.7%; in test [4] it was -15.7%; in test [5], 16.1%; in test [6] it was -15.5%.

On to `Nc1ccc2c(c1)[O][Sn]([c]1ccccc1)([c]1ccccc1)[O]C2=O`, for which the growth inhibition is 85.5% (active) in test [1]; 89.5% (active) in test [2]; 89.1% (active) in test [3]; 89.2% (active) in test [4]; 88.1% (active) in test [5]; 89.3% (active) in test [6].

Take `O=C(O)C(Cl)Cl`: the growth inhibition in test [1] was -1.6%; in test [2], -29.6%; in test [3], 4.45%; in test [4], -10.1%; in test [5], -1.6%; in test [6], 9.45%.

As for `CCC12C=CCN3CCC4(C(=C(C(=O)OC)C1)Nc1ccccc14)[C@H]32` (stereo partly specified), the growth inhibition is 6.7% in test [1]; 6% in test [2]; 6% in test [3]; -8% in test [4]; 7.25% in test [5]; 0.8% in test [6].

For the molecule `CC(=O)C(N)Cc1ccccc1` (stereo unspecified), the growth inhibition in test [1] was 24.4%; in test [2] it was 17.2%; in test [3], 10%; in test [4], -26.6%; in test [5], 23.2%; in test [6] it was 15.2%.

Turning to `NC(=O)CCC(NC(=O)Cc1ccccc1)C(=O)O` (stereo unspecified) (tested in a mixture with another compound), the growth inhibition in test [1] is -4.45%; in test [2], -14.1%; in test [3], 0.25%; in test [4] it was -29.9%; in test [5], -9.65%; in test [6], 8.95%.

`CN(C)C(=O)Sc1cc(Cl)c(S(=O)(=O)F)cc1Cl`: the growth inhibition in test [1] is 9.45%; in test [2], 6.8%; in test [3], 10.7%; in test [4], 8.9%; in test [5] it was 3.35%; in test [6], 14.9%.

As for `O=S(=O)(O)O.[Cr+3].[NH-]CC[NH-].[NH-]CC[NH-].[NH-]CC[NH-]`, the growth inhibition in test [1] is -20.7%; in test [2] it was -20.1%; in test [3], 0.75%; in test [4] it was -36.5%; in test [5], 10%; in test [6], 7.25%.

For the molecule `CCCCC1(CCO)C(=O)NC(=O)NC1=O`, the growth inhibition in test [1] was -12.1%; in test [2] it was -2.65%; in test [3], -5.7%; in test [4] it was -19.1%; in test [5] it was 28.4%; in test [6], -20.6%.

With `COC(=O)C1c2cc(OC)c(OC)cc2C(=O)N2CCc3cc4c(cc3C12)OCO4` (stereo unspecified), the growth inhibition in test [1] was 15.8%; in test [2], -14.8%; in test [3], 0.65%; in test [4], 12.1%; in test [5], -3.3%; in test [6], 9.2%.

For the molecule `Cn1nnc(-c2nnn(C)n2)n1`, the growth inhibition is -19.1% in test [1]; -12.5% in test [2]; -8.65% in test [3]; -14.8% in test [4]; -15.9% in test [5]; -19.6% in test [6].

As for `CCCCCCCCCCCCCCCCP(=O)(O)OP(=O)(O)OCC1OC(n2cnc3c(N)ncnc32)C(O)C1O` (stereo unspecified), the growth inhibition in test [1] was 58.3%; in test [2], 53.2%; in test [3] it was 88.2% (active); in test [4], 58.6%; in test [5], 44.6%; in test [6], 80.3% (active).

Turning to `CCCC(=O)[O-].CCCC(=O)[O-].NCCN.NCCN.[Co+3].[O-][Cl+3]([O-])([O-])[O-]`, the growth inhibition in test [1] was -18.5%; in test [2], 19.1%; in test [3], -5.1%; in test [4], 23%; in test [5], -0.45%; in test [6], -1.75%.

Regarding `CC(O)c1ccc(Br)cc1` (stereo unspecified), the growth inhibition was -7.95% in test [1]; 13.3% in test [2]; 3.55% in test [3]; -72.4% in test [4]; -1.45% in test [5]; 16% in test [6].

As to `CC(C)[C@]12O[C@H]1[C@@H]1O[C@]13[C@]1(O[C@H]1C[C@H]1C4=C(C(=O)OC4)[C@@H](O)C[C@@]13C)[C@@H]2O`, the growth inhibition in test [1] was -8.4%; in test [2] it was -18.4%; in test [3], 6%; in test [4] it was -5.85%; in test [5], -0.3%; in test [6] it was -12.8%.

On to `C1CCC2[N-]CCCC2C1.C1CCC2[N-]CCCC2C1.[Cl][Pt+2][Cl]` (stereo unspecified), for which the growth inhibition in test [1] is 42.2%; in test [2], 36%; in test [3] it was 55.2%; in test [4] it was 22.9%; in test [5] it was 59.4%; in test [6], 64.6%.
